Tests used:
Assay in all cases: DAPPL (digital affinity profiling via proximity ligation, sequencing); 10 mM Tris-HCl pH 7.5, 50 mM NaCl, 1 mM DTT, 4% glycerol, room temperature, 30 min; GST-TFs on glutathione beads, 16-mer random dsDNA library, 0.1% formaldehyde crosslink after washing; high values mean tight binding
FEV = target: T1, FEV (Homo sapiens, UniProt Q99581 1-238); details: protein: recombinant; tags: N-terminal GST; dsDNA, one strand shown
T1 sequence: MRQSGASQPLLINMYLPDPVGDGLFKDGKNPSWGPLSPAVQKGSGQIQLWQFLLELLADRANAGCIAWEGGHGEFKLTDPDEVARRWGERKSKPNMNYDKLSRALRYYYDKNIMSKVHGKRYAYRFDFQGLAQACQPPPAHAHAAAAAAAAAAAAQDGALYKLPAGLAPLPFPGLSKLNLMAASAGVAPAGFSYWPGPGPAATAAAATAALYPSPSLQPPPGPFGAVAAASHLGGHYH
How it was run: (§1)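 Pools of DNA-barcoded human transcription factors, expressed in yeast as GST fusions on glutathione beads and combined with a tag-only sample, were incubated with 200 nmole of a 16-mer random double-stranded DNA library. Incubation took 30 min at room temperature in Tris/NaCl/DTT/glycerol buffer and was followed by washing, 0.1% formaldehyde crosslinking, proximity ligation (BsaI/T4 ligase, 1 h, 37 °C), PCR amplification and sequencing on an Illumina NextSeq500. Binding signal is the ratio of a hexamer's read frequency for a factor to its frequency for the tag-only sample.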

ETV5 = ETV5 (Homo sapiens, UniProt P41161 1-510); details: protein: recombinant; tags: N-terminal GST; dsDNA, one strand shown
ETV5, sequence (P41161 whole entry): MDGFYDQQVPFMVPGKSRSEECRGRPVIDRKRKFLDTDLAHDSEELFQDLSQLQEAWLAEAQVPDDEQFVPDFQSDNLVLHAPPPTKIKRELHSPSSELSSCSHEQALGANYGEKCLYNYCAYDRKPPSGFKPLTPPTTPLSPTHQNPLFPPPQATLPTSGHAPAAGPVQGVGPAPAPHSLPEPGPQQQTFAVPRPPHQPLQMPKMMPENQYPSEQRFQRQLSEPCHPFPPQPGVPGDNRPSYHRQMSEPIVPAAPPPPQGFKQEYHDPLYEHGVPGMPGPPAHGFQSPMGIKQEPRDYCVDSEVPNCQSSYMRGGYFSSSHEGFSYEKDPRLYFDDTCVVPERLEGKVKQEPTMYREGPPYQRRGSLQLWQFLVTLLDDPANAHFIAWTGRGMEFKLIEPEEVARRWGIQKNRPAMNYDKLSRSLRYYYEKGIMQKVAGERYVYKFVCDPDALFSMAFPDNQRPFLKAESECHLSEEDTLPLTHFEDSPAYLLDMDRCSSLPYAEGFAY
How it was run: as §1

HSF1 = HSF1 (Homo sapiens, UniProt Q00613 1-529); details: protein: recombinant; tags: N-terminal GST; chain copies: 3; dsDNA, one strand shown
HSF1, sequence (Q00613 whole entry): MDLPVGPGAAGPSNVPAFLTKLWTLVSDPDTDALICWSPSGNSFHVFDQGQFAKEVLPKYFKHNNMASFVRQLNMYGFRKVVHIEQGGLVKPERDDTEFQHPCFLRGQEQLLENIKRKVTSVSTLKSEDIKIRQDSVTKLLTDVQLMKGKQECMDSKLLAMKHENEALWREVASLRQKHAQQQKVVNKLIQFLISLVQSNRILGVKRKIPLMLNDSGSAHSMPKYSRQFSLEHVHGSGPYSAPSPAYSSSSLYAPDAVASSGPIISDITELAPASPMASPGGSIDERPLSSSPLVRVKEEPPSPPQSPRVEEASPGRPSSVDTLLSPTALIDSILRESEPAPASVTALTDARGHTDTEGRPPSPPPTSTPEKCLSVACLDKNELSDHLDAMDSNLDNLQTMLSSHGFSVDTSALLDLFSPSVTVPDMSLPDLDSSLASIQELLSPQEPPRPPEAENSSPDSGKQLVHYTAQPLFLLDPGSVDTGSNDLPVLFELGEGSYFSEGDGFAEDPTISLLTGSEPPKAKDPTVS
How it was run: as §1

SPIC = target: T2, SPIC (Homo sapiens, UniProt Q8N5J4 1-248); details: protein: recombinant; tags: N-terminal GST; dsDNA, one strand shown
T2 sequence: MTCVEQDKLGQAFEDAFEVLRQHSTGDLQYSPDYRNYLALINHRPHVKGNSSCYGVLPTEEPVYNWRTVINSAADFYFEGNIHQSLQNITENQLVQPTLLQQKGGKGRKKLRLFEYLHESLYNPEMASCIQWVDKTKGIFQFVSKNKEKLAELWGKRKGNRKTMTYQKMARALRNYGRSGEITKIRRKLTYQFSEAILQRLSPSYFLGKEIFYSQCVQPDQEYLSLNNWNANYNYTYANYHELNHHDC
How it was run: as §1

ELF4 = ELF4 (Homo sapiens, UniProt Q99607 1-663); details: protein: recombinant; tags: N-terminal GST; dsDNA, one strand shown
ELF4, sequence (Q99607 whole entry): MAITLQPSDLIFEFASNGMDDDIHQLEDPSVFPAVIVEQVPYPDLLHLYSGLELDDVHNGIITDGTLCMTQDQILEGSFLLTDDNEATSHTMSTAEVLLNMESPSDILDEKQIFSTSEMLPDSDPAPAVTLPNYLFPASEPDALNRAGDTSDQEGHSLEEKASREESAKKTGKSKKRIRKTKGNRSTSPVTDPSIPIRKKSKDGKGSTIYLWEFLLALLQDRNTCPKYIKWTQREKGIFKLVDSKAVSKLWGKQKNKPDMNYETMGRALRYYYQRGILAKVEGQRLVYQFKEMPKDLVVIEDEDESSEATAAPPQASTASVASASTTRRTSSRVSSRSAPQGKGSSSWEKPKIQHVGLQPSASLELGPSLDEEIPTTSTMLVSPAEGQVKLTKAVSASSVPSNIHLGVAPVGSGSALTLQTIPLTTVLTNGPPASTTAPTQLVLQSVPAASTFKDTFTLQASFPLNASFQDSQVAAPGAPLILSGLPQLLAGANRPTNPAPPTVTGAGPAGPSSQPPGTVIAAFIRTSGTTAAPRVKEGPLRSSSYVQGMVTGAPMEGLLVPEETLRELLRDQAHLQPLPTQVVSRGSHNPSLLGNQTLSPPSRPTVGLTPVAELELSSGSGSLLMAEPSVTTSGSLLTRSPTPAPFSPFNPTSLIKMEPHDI
How it was run: as §1

ELK4 = target: T3, ELK4 (Homo sapiens, UniProt P28324-2 1-405); details: protein: recombinant; tags: N-terminal GST; dsDNA, one strand shown
T3 sequence: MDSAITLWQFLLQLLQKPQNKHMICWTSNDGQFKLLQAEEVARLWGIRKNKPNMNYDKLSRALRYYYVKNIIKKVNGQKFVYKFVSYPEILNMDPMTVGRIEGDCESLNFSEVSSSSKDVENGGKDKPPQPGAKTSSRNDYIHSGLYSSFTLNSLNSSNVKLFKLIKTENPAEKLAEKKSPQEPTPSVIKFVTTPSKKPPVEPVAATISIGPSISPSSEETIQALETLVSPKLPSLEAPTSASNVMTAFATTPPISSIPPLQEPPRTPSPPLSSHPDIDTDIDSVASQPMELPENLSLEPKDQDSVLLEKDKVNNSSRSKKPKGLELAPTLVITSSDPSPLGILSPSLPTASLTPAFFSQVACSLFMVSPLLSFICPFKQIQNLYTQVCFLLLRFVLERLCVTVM
How it was run: as §1

ETV2 = target: T4, ETV2 (Homo sapiens, UniProt O00321 1-342); details: protein: recombinant; tags: N-terminal GST; dsDNA, one strand shown
T4 sequence: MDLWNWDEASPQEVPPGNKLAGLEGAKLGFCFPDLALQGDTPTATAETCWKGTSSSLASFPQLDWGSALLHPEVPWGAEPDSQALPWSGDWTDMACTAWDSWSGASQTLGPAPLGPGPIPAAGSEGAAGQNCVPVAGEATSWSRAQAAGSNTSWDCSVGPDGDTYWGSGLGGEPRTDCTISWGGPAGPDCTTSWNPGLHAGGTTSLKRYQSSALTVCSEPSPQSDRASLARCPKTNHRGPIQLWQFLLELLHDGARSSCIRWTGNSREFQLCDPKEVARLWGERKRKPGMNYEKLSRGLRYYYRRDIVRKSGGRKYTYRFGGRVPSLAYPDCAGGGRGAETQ
How it was run: as §1

ELF3 = target: T5, ELF3 (Homo sapiens, UniProt P78545 1-371); details: protein: recombinant; tags: N-terminal GST; dsDNA, one strand shown
T5 sequence: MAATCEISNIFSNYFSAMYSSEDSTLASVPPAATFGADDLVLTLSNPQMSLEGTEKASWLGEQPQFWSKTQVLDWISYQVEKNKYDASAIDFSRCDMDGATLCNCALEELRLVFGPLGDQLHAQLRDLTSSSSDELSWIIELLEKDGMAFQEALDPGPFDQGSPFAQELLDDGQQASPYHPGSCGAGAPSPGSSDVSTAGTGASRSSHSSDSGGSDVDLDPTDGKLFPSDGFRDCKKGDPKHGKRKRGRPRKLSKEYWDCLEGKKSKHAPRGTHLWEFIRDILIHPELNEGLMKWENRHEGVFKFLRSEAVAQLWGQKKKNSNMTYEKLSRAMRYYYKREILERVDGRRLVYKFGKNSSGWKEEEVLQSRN
How it was run: as §1

CRX = CRX (Homo sapiens, UniProt O43186 1-299); details: protein: recombinant; tags: N-terminal GST; dsDNA, one strand shown
CRX, sequence (O43186 whole entry): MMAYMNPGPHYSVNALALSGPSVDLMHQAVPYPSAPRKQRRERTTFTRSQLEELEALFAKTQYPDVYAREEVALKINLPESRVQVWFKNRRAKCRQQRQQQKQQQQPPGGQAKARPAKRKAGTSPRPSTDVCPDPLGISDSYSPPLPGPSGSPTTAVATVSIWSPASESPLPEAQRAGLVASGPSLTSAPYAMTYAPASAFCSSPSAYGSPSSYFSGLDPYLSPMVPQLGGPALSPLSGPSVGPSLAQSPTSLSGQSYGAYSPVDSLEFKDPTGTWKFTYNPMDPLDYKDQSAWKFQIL
How it was run: as §1

ETV1 = ETV1 (Homo sapiens, UniProt P50549 1-477); details: protein: recombinant; tags: N-terminal GST; dsDNA, one strand shown
ETV1, sequence (P50549 whole entry): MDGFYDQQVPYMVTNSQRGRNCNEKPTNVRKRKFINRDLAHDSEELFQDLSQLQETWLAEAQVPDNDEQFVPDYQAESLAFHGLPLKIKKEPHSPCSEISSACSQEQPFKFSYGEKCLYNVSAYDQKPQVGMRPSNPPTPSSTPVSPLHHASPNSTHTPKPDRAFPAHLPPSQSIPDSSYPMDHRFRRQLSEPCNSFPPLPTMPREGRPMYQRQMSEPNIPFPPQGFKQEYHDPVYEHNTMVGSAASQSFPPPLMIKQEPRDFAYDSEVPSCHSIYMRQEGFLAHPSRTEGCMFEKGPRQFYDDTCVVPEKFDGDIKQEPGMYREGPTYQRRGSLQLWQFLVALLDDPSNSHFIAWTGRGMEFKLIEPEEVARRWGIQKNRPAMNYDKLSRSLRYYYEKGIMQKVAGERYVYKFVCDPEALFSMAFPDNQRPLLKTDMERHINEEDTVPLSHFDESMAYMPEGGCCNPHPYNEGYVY
How it was run: as §1

ERF = target: T6, ERF (Homo sapiens, UniProt P50548 1-548); details: protein: recombinant; tags: N-terminal GST; dsDNA, one strand shown
T6 sequence: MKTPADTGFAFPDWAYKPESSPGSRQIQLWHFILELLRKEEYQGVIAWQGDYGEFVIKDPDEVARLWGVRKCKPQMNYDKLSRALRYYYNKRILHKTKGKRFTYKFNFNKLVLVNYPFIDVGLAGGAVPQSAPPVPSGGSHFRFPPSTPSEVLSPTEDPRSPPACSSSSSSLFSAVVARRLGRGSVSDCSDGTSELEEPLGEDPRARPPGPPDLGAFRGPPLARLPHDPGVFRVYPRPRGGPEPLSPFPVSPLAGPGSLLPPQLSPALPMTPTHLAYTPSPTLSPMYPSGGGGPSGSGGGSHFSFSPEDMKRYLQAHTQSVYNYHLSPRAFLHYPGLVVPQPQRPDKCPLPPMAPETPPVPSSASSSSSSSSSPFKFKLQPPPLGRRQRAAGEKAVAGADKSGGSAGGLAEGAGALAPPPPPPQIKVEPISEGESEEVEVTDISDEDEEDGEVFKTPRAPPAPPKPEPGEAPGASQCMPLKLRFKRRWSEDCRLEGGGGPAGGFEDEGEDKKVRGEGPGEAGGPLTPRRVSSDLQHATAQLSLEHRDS
How it was run: as §1

ETV3L = target: T7, ETV3L (Homo sapiens, UniProt Q6ZN32 1-361); details: protein: recombinant; tags: N-terminal GST; dsDNA, one strand shown
T7 sequence: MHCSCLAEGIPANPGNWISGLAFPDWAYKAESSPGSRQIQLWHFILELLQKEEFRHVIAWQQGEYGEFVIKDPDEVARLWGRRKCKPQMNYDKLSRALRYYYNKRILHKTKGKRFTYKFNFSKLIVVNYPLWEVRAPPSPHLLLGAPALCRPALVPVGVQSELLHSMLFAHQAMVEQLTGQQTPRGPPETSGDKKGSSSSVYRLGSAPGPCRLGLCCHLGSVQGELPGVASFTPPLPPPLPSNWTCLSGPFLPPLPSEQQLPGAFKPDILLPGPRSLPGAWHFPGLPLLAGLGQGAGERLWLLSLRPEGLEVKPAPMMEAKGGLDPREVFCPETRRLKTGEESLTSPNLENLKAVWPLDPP
How it was run: as §1

ETS2 = target: T8, ETS2 (Homo sapiens, UniProt P15036 1-469); details: protein: recombinant; tags: N-terminal GST; dsDNA, one strand shown
T8 sequence: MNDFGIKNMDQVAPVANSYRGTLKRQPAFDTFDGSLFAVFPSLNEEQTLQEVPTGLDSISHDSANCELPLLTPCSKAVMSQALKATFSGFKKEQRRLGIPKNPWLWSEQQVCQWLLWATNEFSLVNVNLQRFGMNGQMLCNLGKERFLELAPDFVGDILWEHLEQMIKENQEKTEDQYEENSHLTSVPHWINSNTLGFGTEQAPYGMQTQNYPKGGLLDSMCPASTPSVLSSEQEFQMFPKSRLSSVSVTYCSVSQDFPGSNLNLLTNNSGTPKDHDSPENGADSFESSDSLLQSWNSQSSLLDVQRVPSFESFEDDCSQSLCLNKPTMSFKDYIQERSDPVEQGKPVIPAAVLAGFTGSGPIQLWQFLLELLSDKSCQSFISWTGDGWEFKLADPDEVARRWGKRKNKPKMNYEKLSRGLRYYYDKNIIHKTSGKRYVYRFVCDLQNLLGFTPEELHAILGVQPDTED
How it was run: as §1

SPDEF = target: T9, SPDEF (Homo sapiens, UniProt O95238 1-335); details: protein: recombinant; tags: N-terminal GST; dsDNA, one strand shown
T9 sequence: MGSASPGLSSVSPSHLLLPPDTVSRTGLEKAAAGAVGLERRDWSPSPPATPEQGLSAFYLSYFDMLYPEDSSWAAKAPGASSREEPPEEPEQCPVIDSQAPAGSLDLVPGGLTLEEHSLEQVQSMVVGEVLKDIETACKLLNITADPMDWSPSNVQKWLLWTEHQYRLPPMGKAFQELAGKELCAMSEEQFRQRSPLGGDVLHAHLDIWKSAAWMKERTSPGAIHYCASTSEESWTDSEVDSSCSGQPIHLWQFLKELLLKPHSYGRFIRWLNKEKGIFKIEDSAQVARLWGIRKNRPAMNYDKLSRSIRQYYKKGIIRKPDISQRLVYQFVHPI
How it was run: as §1

ETV7 = target: T10, ETV7 (Homo sapiens, UniProt Q9Y603 1-341); details: protein: recombinant; tags: N-terminal GST; dsDNA, one strand shown
T10 sequence: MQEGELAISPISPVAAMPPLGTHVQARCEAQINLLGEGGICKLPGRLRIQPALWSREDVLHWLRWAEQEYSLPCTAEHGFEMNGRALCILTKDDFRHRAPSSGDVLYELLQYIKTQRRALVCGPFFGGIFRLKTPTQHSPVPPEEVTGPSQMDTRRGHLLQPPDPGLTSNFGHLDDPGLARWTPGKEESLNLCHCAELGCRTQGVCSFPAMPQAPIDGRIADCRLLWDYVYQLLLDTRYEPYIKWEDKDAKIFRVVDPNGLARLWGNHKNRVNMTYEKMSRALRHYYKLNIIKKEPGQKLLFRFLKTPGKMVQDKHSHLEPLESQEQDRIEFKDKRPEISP
How it was run: as §1

ELF5 = target: T11, ELF5 (Homo sapiens, UniProt Q9UKW6-2 1-255); details: protein: recombinant; tags: N-terminal GST; dsDNA, one strand shown
T11 sequence: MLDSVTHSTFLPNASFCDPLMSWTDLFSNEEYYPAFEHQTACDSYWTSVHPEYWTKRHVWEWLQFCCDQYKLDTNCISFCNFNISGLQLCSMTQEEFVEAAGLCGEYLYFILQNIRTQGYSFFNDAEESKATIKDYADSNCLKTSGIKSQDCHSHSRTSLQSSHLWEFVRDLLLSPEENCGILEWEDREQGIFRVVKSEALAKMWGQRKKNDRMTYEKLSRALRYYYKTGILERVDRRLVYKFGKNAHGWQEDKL
How it was run: as §1

ETV3 = target: T12, ETV3 (Homo sapiens, UniProt P41162-2 1-143); details: protein: recombinant; tags: N-terminal GST; dsDNA, one strand shown
T12 sequence: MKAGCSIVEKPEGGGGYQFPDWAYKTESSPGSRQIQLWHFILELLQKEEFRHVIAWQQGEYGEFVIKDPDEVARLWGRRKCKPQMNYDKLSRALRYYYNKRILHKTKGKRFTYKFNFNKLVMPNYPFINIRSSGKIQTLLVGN
How it was run: as §1

ETV6 = ETV6 (Homo sapiens, UniProt P41212 1-452); details: protein: recombinant; tags: N-terminal GST; dsDNA, one strand shown
ETV6, sequence (P41212 whole entry): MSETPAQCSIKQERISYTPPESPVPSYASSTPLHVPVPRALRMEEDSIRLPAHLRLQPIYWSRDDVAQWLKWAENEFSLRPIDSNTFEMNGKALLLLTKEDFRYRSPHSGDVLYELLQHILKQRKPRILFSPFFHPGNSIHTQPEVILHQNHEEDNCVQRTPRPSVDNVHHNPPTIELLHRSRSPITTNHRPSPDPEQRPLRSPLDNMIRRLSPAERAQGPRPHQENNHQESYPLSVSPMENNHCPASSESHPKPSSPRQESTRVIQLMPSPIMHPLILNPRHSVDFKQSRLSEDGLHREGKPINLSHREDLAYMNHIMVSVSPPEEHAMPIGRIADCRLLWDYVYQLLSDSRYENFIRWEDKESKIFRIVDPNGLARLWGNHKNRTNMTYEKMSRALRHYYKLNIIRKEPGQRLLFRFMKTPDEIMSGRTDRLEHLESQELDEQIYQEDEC
How it was run: as §1

Q: How did the binding signal (FEV) turn out when TTCCCA was run?
A: Its binding signal is 1.16 fold enrichment (6-mer frequency, TF over GST control).

Q: And the binding signal (ETV5)?
A: The binding signal was 1.29 fold enrichment (6-mer frequency, TF over GST control).

Q: What about the binding signal (HSF1) of the same sequence?
A: Its binding signal is 1.08 fold enrichment (6-mer frequency, TF over GST control).

Q: What about the binding signal (SPIC) of the same sequence?
A: The binding signal was 1.23 fold enrichment (6-mer frequency, TF over GST control).

Q: What about the binding signal (ELF4) of the same sequence?
A: Its binding signal is 1.26 fold enrichment (6-mer frequency, TF over GST control).

Q: What about the binding signal (ELK4) of the same sequence?
A: The binding signal was 1.08 fold enrichment (6-mer frequency, TF over GST control).

Q: What about the binding signal (ETV2) of the same sequence?
A: The binding signal was 1.13 fold enrichment (6-mer frequency, TF over GST control).

Q: What about the binding signal (ELF3) of the same sequence?
A: The binding signal was 1.27 fold enrichment (6-mer frequency, TF over GST control).

Q: What about the binding signal (CRX) of the same sequence?
A: The binding signal was 1.16 fold enrichment (6-mer frequency, TF over GST control).

Q: And the binding signal (ETV1)?
A: The binding signal was 1.2 fold enrichment (6-mer frequency, TF over GST control).

Q: What about the binding signal (ERF) of the same sequence?
A: The binding signal was 1.24 fold enrichment (6-mer frequency, TF over GST control).

Q: And the binding signal (ETV3L)?
A: Its binding signal is 1.25 fold enrichment (6-mer frequency, TF over GST control).

Q: And the binding signal (ETS2)?
A: Its binding signal is 1.15 fold enrichment (6-mer frequency, TF over GST control).

Q: And the binding signal (SPDEF)?
A: The binding signal was 1.25 fold enrichment (6-mer frequency, TF over GST control).

Q: What about the binding signal (ETV7) of the same sequence?
A: Its binding signal is 1.27 fold enrichment (6-mer frequency, TF over GST control).

Q: And the binding signal (ELF5)?
A: The binding signal was 1.42 fold enrichment (6-mer frequency, TF over GST control).

Q: What about the binding signal (ETV3) of the same sequence?
A: Its binding signal is 1.25 fold enrichment (6-mer frequency, TF over GST control).

Q: What about the binding signal (ETV6) of the same sequence?
A: Its binding signal is 1.33 fold enrichment (6-mer frequency, TF over GST control).

Reference: paper PMC7862700, “An all-to-all approach to the identification of sequence-specific readers for epigenetic DNA modifications on cytosine”
